From PubChem BioAssay (NCI) come the findings set out here.

The panel holds about 83,000 compounds, 20% with a hit somewhere; the sample as a whole holds those more often.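 Single-concentration screen, 48 h exposure, 96-well plates. Endpoint: percent growth. Below 10 = active.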 Unmarked numbers belong to inactive results. The source made the active and inactive calls.

Test systems include HCT-15 colon; HT29 colon; SNB-75 CNS; SNB-19 CNS; U251 CNS; PC-3 prostate; SK-MEL-5 melanoma; LOX IMVI melanoma; SK-MEL-28 melanoma; SK-MEL-2 melanoma; EKVX NSCLC; SN12C renal; UO-31 renal; TK-10 renal; ACHN renal; CAKI-1 renal; A498 renal; CCRF-CEM leukemia; MOLT-4 leukemia; UACC-62 melanoma.
Test in all cases: NCI-60 one-dose screen, 48 h (100 = growth as untreated, 0 = no growth, -100 = all killed)
What all share (settings): 10 µM unless noted

With `C=C(C)C1CCC(=C)C2CCC3(C)OC12/C=C(/COC(C)=O)CCC3O` (stereo not given), the growth in the experiment on HCT-15 colon was 96.1%; with HT29 colon it was 140%; with SNB-75 CNS, 126%; in the experiment with SNB-19 CNS it was 112%; in the experiment on U251 CNS, 89%; in the experiment with PC-3 prostate, 95.9%. Further, the growth in the experiment on SK-MEL-5 melanoma was 93.2%; with LOX IMVI melanoma it was 84.2%; with SK-MEL-28 melanoma, 156%; in the experiment on SK-MEL-2 melanoma, 85.4%; in the experiment on EKVX NSCLC, 96.1%; in the experiment on SN12C renal it was 106%. Also, the growth is 92.7% with UO-31 renal; 121% in the experiment on TK-10 renal; 98.2% with ACHN renal; 6.18% (active) in the experiment with CAKI-1 renal; 104% in the experiment on A498 renal; 130% in the experiment with CCRF-CEM leukemia. Also, in the experiment on MOLT-4 leukemia, the growth was 83.6%.

In the case of `COC(=O)c1ccc(CSc2nnc(-c3ccncc3)o2)cc1`, the growth was 108% in the experiment with HCT-15 colon; 109% in the experiment on HT29 colon; 81.9% with SNB-75 CNS; 110% with SNB-19 CNS; 104% with U251 CNS; 87.5% in the experiment on PC-3 prostate. The growth is 112% in the experiment on SK-MEL-5 melanoma; 97.5% with UACC-62 melanoma; 107% in the experiment with SK-MEL-28 melanoma; 102% in the experiment on SK-MEL-2 melanoma; 101% with EKVX NSCLC; 96.2% in the experiment on SN12C renal. Besides, the growth in the experiment with UO-31 renal was 79.7%; with TK-10 renal, 116%; with ACHN renal, 100%; with CAKI-1 renal, 90.3%; with A498 renal, 120%; in the experiment with CCRF-CEM leukemia, 99.3%.

Regarding `COc1ccc(Oc2nc(Nc3ccc(N4CCOCC4)nc3)ncc2NC(=O)c2cc(OC)cc(OC)c2)cc1`, the growth in the experiment with HCT-15 colon was 52.9%; with HT29 colon, 77.8%; with SNB-75 CNS it was 70.6%; in the experiment on SNB-19 CNS, 80.6%; with U251 CNS it was 84.2%; in the experiment on PC-3 prostate, 67.9%. For the same compound, the growth is 70.9% with SK-MEL-5 melanoma; 69.3% in the experiment on UACC-62 melanoma; 79.8% in the experiment with SK-MEL-28 melanoma; 47.6% in the experiment on SK-MEL-2 melanoma; 89.3% with EKVX NSCLC; 56.3% with UO-31 renal. For the same compound, the growth with TK-10 renal is 83.4%; in the experiment on ACHN renal it was 75.1%; with CAKI-1 renal, 67.3%; in the experiment with A498 renal, 53.7%; with CCRF-CEM leukemia, 64.2%.

In the case of `Cn1c(NCCc2ccc(O)c(O)c2)nc2c1c(=O)n(Cc1ccc(Cl)cc1)c(=O)n2C`, the growth is 40.7% in the experiment with HCT-15 colon; 101% in the experiment on HT29 colon; 57.1% with SNB-75 CNS; 93% with SNB-19 CNS; 104% in the experiment on U251 CNS; 60% in the experiment on PC-3 prostate. The growth with SK-MEL-5 melanoma was 75.3%; with UACC-62 melanoma, 82.7%; in the experiment on SK-MEL-28 melanoma, 86%; in the experiment with SK-MEL-2 melanoma it was 95%; in the experiment on EKVX NSCLC, 84.8%; in the experiment with SN12C renal it was 82.7%. Also, the growth in the experiment with UO-31 renal is 29.8%; in the experiment with TK-10 renal, 69.9%; in the experiment with ACHN renal it was 39.5%; with CAKI-1 renal, 38.7%; in the experiment on A498 renal, 86.2%; in the experiment with CCRF-CEM leukemia it was 12.8%.

`CCN(CC)N=Nc1nn(C(=O)Nc2ccc(Cc3ccccc3)cc2)c2ccc(Cl)cc12`: the growth in the experiment on HCT-15 colon was 43.6%; in the experiment on HT29 colon, 61.8%; with SNB-75 CNS, 88.8%; with SNB-19 CNS, 67.2%; in the experiment with U251 CNS it was 93.4%; with PC-3 prostate, 69.6%. The growth in the experiment on SK-MEL-5 melanoma was 56.6%; in the experiment with UACC-62 melanoma, 8.7% (active); in the experiment with SK-MEL-28 melanoma, 70.8%; in the experiment on SK-MEL-2 melanoma it was 72.9%; in the experiment with EKVX NSCLC, 47.5%; in the experiment with SN12C renal it was 83.1%. The growth in the experiment on UO-31 renal is 65.6%; with TK-10 renal it was 83.5%; in the experiment on ACHN renal, 28.1%; with CAKI-1 renal it was 65.9%; in the experiment on A498 renal, 87.9%; in the experiment with CCRF-CEM leukemia, 62.5%.

Take `CC(C)CCC[C@@H](C)[C@H]1CCC2C3=CCn4c(=O)ccc(=O)n4C3CC[C@@]21C` (stereo not given in full): the growth is -44.6% (active) with HCT-15 colon; -63.7% (active) with HT29 colon; -100% (active) in the experiment on SNB-75 CNS; -96.8% (active) with SNB-19 CNS; -96.9% (active) in the experiment on U251 CNS; -85.5% (active) in the experiment on PC-3 prostate. Moreover, the growth in the experiment on SK-MEL-5 melanoma was -100% (active); in the experiment with LOX IMVI melanoma, -89.5% (active); in the experiment with SK-MEL-28 melanoma, -93% (active); in the experiment on SK-MEL-2 melanoma it was -57.4% (active); with EKVX NSCLC, -82.2% (active); in the experiment with SN12C renal it was -97.7% (active). The growth in the experiment on UO-31 renal is -88.5% (active); in the experiment with TK-10 renal, -83.1% (active); with ACHN renal, -95.1% (active); in the experiment on CAKI-1 renal, -91.6% (active); in the experiment with A498 renal, -94.8% (active); in the experiment on CCRF-CEM leukemia, -2.44% (active). Besides, the growth with MOLT-4 leukemia is -23.6% (active).

Consider `C=C(CNCCc1ccc(O)cc1)[C@@H]1CC[C@]2(COC3CCCCO3)CC[C@]3(C)[C@H](CC[C@@H]4[C@@]5(C)CCC(N)C(C)(C)[C@@H]5CC[C@]43C)[C@@H]12` (stereo not given in full), for which the growth with HCT-15 colon was -93% (active); with HT29 colon it was -93.8% (active); with SNB-75 CNS, -88% (active); with SNB-19 CNS, -85.8% (active); in the experiment on U251 CNS, -91.7% (active); in the experiment with PC-3 prostate, -91% (active). In addition, the growth in the experiment with SK-MEL-5 melanoma was -97.9% (active); in the experiment with UACC-62 melanoma it was -87% (active); with SK-MEL-28 melanoma, -94.9% (active); with SK-MEL-2 melanoma, -82.9% (active); in the experiment on EKVX NSCLC, -74.6% (active); in the experiment on UO-31 renal, -96.8% (active). For the same compound, the growth in the experiment on TK-10 renal is -90.7% (active); in the experiment with ACHN renal, -99% (active); in the experiment on CAKI-1 renal it was -91.8% (active); in the experiment with A498 renal it was -98.7% (active); with CCRF-CEM leukemia, -64.1% (active).

For the compound `CC(C)OCCCNCC(=O)Nc1ccc(S(=O)(=O)c2ccc(NC(=O)CNCCCOC(C)C)cc2)cc1`, the growth in the experiment on HCT-15 colon is 120%; with HT29 colon, 27.4%; in the experiment on SNB-75 CNS, 85.5%; in the experiment with SNB-19 CNS, 103%; in the experiment on U251 CNS it was 85.6%; in the experiment with PC-3 prostate it was 87%. Besides, the growth in the experiment on SK-MEL-5 melanoma is 82.4%; in the experiment with LOX IMVI melanoma, 78.7%; with SK-MEL-28 melanoma it was 99.9%; in the experiment on SK-MEL-2 melanoma, 115%; in the experiment on EKVX NSCLC it was 101%; in the experiment on SN12C renal, 90.8%. For the same compound, the growth was 90.8% in the experiment with UO-31 renal; 93.9% in the experiment on TK-10 renal; 100% in the experiment with ACHN renal; 94.4% in the experiment with CAKI-1 renal; 89.5% in the experiment on A498 renal; 85.1% in the experiment with CCRF-CEM leukemia. The growth with MOLT-4 leukemia is 78.1%.
